We go through 38 compounds from ChEMBL document CHEMBL5308504, “Tm Shift (DSF) assay results for EUbOPEN Chemogenomics Library” (2023).

Experiment [1] concerns the target Bromodomain-containing protein 4 (Homo sapiens) (UniProt O60885). The note with it: Compound concentration 20.0 uM, Protein concentration 2.0 uM, Result type QC Liability.
For experiment [2], the target named is T1, Transcription intermediary factor 1-alpha (Homo sapiens) (UniProt O15164).
T1 sequence (whole entry): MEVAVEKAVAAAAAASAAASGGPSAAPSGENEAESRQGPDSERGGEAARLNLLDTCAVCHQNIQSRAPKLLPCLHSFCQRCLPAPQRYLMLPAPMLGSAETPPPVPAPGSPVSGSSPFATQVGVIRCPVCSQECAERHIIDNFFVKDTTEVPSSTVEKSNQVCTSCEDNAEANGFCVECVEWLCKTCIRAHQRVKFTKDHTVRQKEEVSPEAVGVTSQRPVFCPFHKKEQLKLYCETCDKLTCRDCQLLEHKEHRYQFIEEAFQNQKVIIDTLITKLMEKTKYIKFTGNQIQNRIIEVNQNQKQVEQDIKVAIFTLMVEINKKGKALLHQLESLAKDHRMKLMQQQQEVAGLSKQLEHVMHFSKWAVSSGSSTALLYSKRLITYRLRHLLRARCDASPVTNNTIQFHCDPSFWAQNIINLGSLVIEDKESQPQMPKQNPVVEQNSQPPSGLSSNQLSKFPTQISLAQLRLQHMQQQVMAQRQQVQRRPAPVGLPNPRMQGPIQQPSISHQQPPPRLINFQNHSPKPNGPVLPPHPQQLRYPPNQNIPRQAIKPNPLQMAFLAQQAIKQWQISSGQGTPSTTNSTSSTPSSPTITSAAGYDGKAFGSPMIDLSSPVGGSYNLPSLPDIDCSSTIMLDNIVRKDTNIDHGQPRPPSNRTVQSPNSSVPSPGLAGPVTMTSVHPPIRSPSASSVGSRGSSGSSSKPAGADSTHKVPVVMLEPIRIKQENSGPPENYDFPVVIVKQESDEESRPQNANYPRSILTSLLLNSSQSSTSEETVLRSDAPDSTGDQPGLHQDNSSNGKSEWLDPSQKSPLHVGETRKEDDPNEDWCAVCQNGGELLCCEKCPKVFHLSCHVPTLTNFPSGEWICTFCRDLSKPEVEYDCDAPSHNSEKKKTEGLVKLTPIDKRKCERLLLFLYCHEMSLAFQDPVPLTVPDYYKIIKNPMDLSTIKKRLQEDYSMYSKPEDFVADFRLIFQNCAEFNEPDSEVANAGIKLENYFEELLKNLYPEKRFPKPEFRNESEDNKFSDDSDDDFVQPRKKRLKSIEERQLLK
The note with it: Compound concentration 20.0 uM, Protein concentration 2.0 uM, Result type QC Liability.

SMILES strings stand for the structures. Several values for one entry are separate records, joined by “and”; a condition that tells them apart may be missing. Identical values can stand only once.

As to `Cc1c(-c2c(F)cc(C(N)=O)c3[nH]c4c(c23)CC[C@H](C(C)(C)O)C4)cccc1-n1c(=O)c2cccc(F)c2n(C)c1=O`, the results for the ΔTm in experiment [1] and in experiment [2] were -0.86 °C and 0.6 °C, respectively.
The corresponding values for `Fc1ccc(-c2nc(-c3ccc4ccccc4c3F)[nH]c2-c2ccncc2)cc1` are -0.46 °C and -0.4 °C.
As to `CCCCc1c(-c2ccccc2)nc(N)nc1-c1ccc(OCc2ccccc2)c(F)c1F`, the ΔTm in experiment [1] was -11.4 °C; in experiment [2], -1.94 °C.
As to `CCC(F)(F)c1cc(N2CCC(S(C)(=O)=O)CC2)nc2sc(C(N)=O)c(N)c12`, the ΔTm in experiment [1] is -3.68 °C and -1.82 °C and -0.22 °C; in experiment [2], 0.36 °C and -3.9 °C and -0.99 °C.
For the compound `O[C@]1(C(F)(F)F)CCCC[C@H]1Nc1ccc(F)cc1`, the ΔTm is -1.92 °C in experiment [1] and -2.51 °C in experiment [2].
The corresponding values for `O=C(O)C[C@H]1CC[C@H](c2ccc(NC(=O)c3nnc(Nc4ccc(F)c(F)c4)o3)cc2)CC1` are -0.2 °C and 0.52 °C.
On the same counts, the results for `N#C/C(=C\c1ccc(O)c(O)c1)C(=O)OCCc1cccs1` are -0.61 °C and 0.49 °C.
On the same counts, the results for `C1=Cc2ccccc2C(=C2CCN(CCCCc3nnn[nH]3)CC2)c2ccccc21` are -12.7 °C and -0.3 °C.
Take `COc1cc(N(C)c2ccnc3ccc(C(F)(F)F)cc23)cc(OC)c1OC`: the figures for the ΔTm in experiment [1] and in experiment [2] were -0.67 °C and -4.07 °C, respectively.
On the same counts, the results for `O=C(CNCc1cc2ccccc2[nH]1)N[C@H]1CC[C@@H](c2nc3ccccc3[nH]2)CC1` are -0.08 °C and -0.53 °C.
On the same counts, the results for `CCS(=O)(=O)Nc1cccc(Oc2cncc(Nc3ccc(I)cc3F)c2C(N)=O)c1` are -0.22 °C and 1.47 °C.
With `N#CC[C@H](C1CCCC1)n1cc(-c2ncnc3[nH]ccc23)cn1`, the ΔTm was -0.65 °C in experiment [1] and -1.72 °C in experiment [2].
For `CCCCOc1c(C(=O)c2c(F)cc(C)cc2F)c[nH]c2nncc1-2`, the ΔTm in experiment [1] is -0.5 °C; in experiment [2], -1.46 °C.
The corresponding values for `Nc1nccc(-c2c(-c3ccc(F)cc3)ncn2C2CCCCC2)n1` are 0.24 °C and -0.83 °C.
The corresponding values for `Cn1c(Nc2c(Cl)cccc2Cl)nc2ccc3nc[nH]c(=O)c3c21` are -3.08 °C and -3.83 °C.
With `CC(C)NC(=O)[C@H]1CCC[C@H]1Nc1nc(Nc2ccc(C(=O)N(C)C3CCN(C)CC3)cc2)ncc1Cl`, the ΔTm is -1.48 °C and -0.92 °C in experiment [1]; 0.3 °C and -2.89 °C in experiment [2].
As to `N[C@@H]1CCCN(c2c(/C=C3\SC(=O)NC3=O)cccc2-c2ccccc2)C1`, the ΔTm in experiment [1] is -2.91 °C; in experiment [2], -2.28 °C.
The corresponding values for `CNC(=O)c1nnc(NC(=O)C2CC2)cc1Nc1cccc(-c2ncn(C)n2)c1OC` are -2.45 °C and -4.06 °C.
The corresponding values for `COc1ccc(COc2ccc(Cc3cnc(N)nc3N)cc2OC)cc1` are -1.17 °C and -1.22 °C.
On the same counts, the results for `O=C1Nc2ccc(I)cc2/C1=C/c1cc(Br)c(O)c(Br)c1` are -0.9 °C and -2.17 °C.
For the compound `Cc1nc2cccnc2n2c(-c3cc(C(C)(C)O)ncc3Cl)nnc12`, the ΔTm in experiment [1] is -1.96 °C; in experiment [2], -2.03 °C.
The corresponding values for `CC(C)C(=O)N[C@@H]1CCN(C(=O)Nc2nc3c(s2)-c2nc(-c4ccccc4Cl)ncc2CC3)C1` are -0.28 °C and -3.41 °C.
The corresponding values for `CC(C)(C)OC(=O)CN1C(=O)c2c(OCC(=O)O)cccc2Oc2ccc(C(F)(F)F)cc21` are 0 °C and 0.32 °C.
The corresponding values for `CS(=O)(=O)NCC[C@H](NC(=O)c1cncc2c1cnn2-c1ccc(F)cc1)c1ccnc(S(C)(=O)=O)c1` are -0.38 °C and 0.28 °C.
For `Cc1csc(S(=O)(=O)N(CC(C)C)c2cc3c(cc2OCc2ccc(C(=O)O)cc2)CCC3)n1`, the ΔTm in experiment [1] was -0.64 °C; in experiment [2], -0.15 °C.
As to `O=C(Cc1ccccc1)Nc1nnc(N2CC[C@@H]3[C@H]2CN3c2cccnn2)s1`, the ΔTm in experiment [1] is -3.72 °C; in experiment [2] it was -3.22 °C.
On the same counts, the results for `Cc1cc(-c2nc(-c3ccc(OC(F)(F)F)cc3)no2)nn1Cc1ccnc(N2CCN(C3CC3)CC2)c1` are 0.31 °C and 0.28 °C.
The corresponding values for `COc1cccc(CNc2ccc(S(=O)(=O)Nc3nc4ccccc4s3)cc2)c1O` are 0.58 °C and 0.53 °C.
On the same counts, the results for `C[C@H]1CN(C2COC2)CCN1c1ccc(Nc2cc(-c3ccnc(N4CCn5c(cc6c5CC(C)(C)C6)C4=O)c3CO)cn(C)c2=O)nc1` are -1.88 °C and 0.42 °C.
`CN[C@@H](C)C(=O)N[C@H](C(=O)N1CCC[C@H]1C(=O)N[C@H]1c2ccccc2C[C@H]1OCC#CC#CCO[C@@H]1Cc2ccccc2[C@@H]1NC(=O)[C@@H]1CCCN1C(=O)[C@@H](NC(=O)[C@H](C)NC)C1CCCCC1)C1CCCCC1`: the ΔTm in experiment [1] is -4.51 °C; in experiment [2], -2.69 °C.
On the same counts, the results for `CNC(=O)c1ccc2c(c1)ncn2-c1ccc(CC(=O)OC(C)(C)C)cc1` are -0.5 °C and -3.2 °C.
As to `CCCCC[C@@](C)(O)/C=C/[C@H]1C(=O)CC(O)C1C/C=C\CCCC(=O)O` (stereo partly specified), the ΔTm was -1.7 °C in experiment [1] and -0.59 °C in experiment [2].
On the same counts, the results for `CC(=O)Nc1nc(C)c(S(=O)(=O)Nc2ccc(C(O)(C(F)(F)F)C(F)(F)F)cc2)s1` are -1.81 °C and -0.92 °C.
On the same counts, the results for `O=C(Nc1ccc(-n2nc(-c3cccnc3)cc2C(F)(F)F)cn1)c1ccc(-c2ccccc2)c(F)c1` are -2.41 °C and 0.2 °C.
On the same counts, the results for `CC(=O)c1c(C)c2cnc(Nc3ccn(C)n3)nc2n(C2CCCC2)c1=O` are -0.76 °C and -2.16 °C.
For the compound `COC1(C#Cc2ccc(Cl)c(-c3ncc4c(n3)-c3sc(NC(C)=O)nc3CC4)c2)CCN(C)CC1`, the ΔTm in experiment [1] was -2.24 °C; in experiment [2], -3.35 °C.
On the same counts, the results for `Cc1cc2c(-c3ccco3)cnc(N[C@@H]3CCN(C)C[C@H]3C(=O)NC3CCCCC3)c2[nH]c1=O` are 13.3 °C and -4.37 °C.
On the same counts, the results for `CC1CN(CC(=O)N2CC(C)(C)c3nc(CO)c(Cc4ccc(F)cc4)cc32)C(CN2CCOCC2C)CN1` (stereo unspecified) are -2.32 °C and -3.23 °C.

The ΔTm is the change in melting temperature against a reference sample.
